SMILES strings stand for the structures. About 83,000 compounds went through this panel and 20% of them were active in at least one assay; those are over-represented in the sample as a whole.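 In brief: 96-well plates, 48 h treatment, single concentration, percent growth endpoint.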 Unmarked numbers belong to inactive results. Calls of active or inactive are those of the source. How the source made its calls: active means growth percent below 10; inactive means the rest.

Holding throughout (assay): NCI-60 one-dose screen, 48 h (100 = growth as untreated, 0 = no growth, -100 = all killed)
One experiment relates to HCT-15 colon. To be noted: 10 µM unless noted.
The test system of another experiment is HT29 colon. To be noted: 10 µM unless noted.
The next experiment has as its system SNB-75 CNS. To be noted: 10 µM unless noted.
The next experiment has as its system SNB-19 CNS. The settings on record: 10 µM unless noted.
The test system of the next experiment is U251 CNS. The settings on record: 10 µM unless noted.
In another experiment the test system is PC-3 prostate. To be noted: 10 µM unless noted.
Another experiment relates to SK-MEL-5 melanoma. To be noted: 10 µM unless noted.
Another experiment concerns UACC-62 melanoma. The settings on record: 10 µM unless noted.
In another experiment the test system is LOX IMVI melanoma. To be noted: 10 µM unless noted.
In the next experiment the test system is SK-MEL-28 melanoma. The settings on record: 10 µM unless noted.
A further experiment has as its system SK-MEL-2 melanoma. The settings on record: 10 µM.
The subject of the next experiment is EKVX NSCLC. The settings on record: 10 µM unless noted.
The test system of another experiment is SN12C renal. The settings on record: 10 µM unless noted.
For the next experiment, the system named is UO-31 renal. The settings on record: 10 µM unless noted.
Another experiment relates to TK-10 renal. The settings on record: 10 µM unless noted.
A further experiment has as its system ACHN renal. To be noted: 10 µM unless noted.
Another experiment relates to CAKI-1 renal. To be noted: 10 µM unless noted.
The test system of a further experiment is A498 renal. The settings on record: 10 µM unless noted.
A further experiment concerns CCRF-CEM leukemia. To be noted: 10 µM unless noted.
A further experiment has as its system MOLT-4 leukemia. To be noted: 10 µM unless noted.

Turning to `O=C(NCCO)Nc1ccc(-c2nc(N3CCOCC3)c3cccn3n2)cc1`, the growth was 11.5% in the experiment with HCT-15 colon; 14.4% with HT29 colon; -31.9% (active) with SNB-75 CNS; 18.3% in the experiment on SNB-19 CNS; 18.3% in the experiment on U251 CNS; 9.72% (active) in the experiment on PC-3 prostate. In addition, the growth with SK-MEL-5 melanoma was -27.6% (active); in the experiment with UACC-62 melanoma, -37.7% (active); in the experiment on LOX IMVI melanoma, 4.86% (active); in the experiment with SK-MEL-28 melanoma, -7.13% (active); in the experiment on SK-MEL-2 melanoma it was -9.19% (active); with EKVX NSCLC it was 3.13% (active). Further, the growth in the experiment with SN12C renal is 5.36% (active); in the experiment with UO-31 renal it was -18.2% (active); with TK-10 renal, -23.5% (active); in the experiment with ACHN renal, 9.2% (active); in the experiment with CAKI-1 renal it was 9.37% (active); in the experiment on A498 renal it was -54.8% (active). Moreover, the growth in the experiment with CCRF-CEM leukemia is 27.4%; in the experiment with MOLT-4 leukemia, 16.2%.
With `COc1cnc2c(c1)C(=O)c1c-2n(CCCN2CCOCC2)c(=O)c2cc(Cl)ccc12`, the growth in the experiment on HCT-15 colon was 43.9%; in the experiment with HT29 colon, 8.04% (active); in the experiment with SNB-75 CNS it was 45.9%; in the experiment on SNB-19 CNS it was 28.6%; in the experiment on U251 CNS it was 8.25% (active); with PC-3 prostate, 32%. Besides, the growth with SK-MEL-5 melanoma was -9.63% (active); in the experiment on UACC-62 melanoma it was 4.37% (active); in the experiment on LOX IMVI melanoma, -36.6% (active); with SK-MEL-28 melanoma, 66.4%; in the experiment on SK-MEL-2 melanoma, 92.1%; in the experiment with EKVX NSCLC it was 54.2%. Also, the growth in the experiment on SN12C renal was 21.6%; with UO-31 renal, 13.8%; in the experiment with TK-10 renal, 83.1%; in the experiment with ACHN renal, 6.75% (active); with CAKI-1 renal it was 18.3%; in the experiment on A498 renal, -2.15% (active). Further, the growth is 1.33% (active) in the experiment with CCRF-CEM leukemia and -17.8% (active) with MOLT-4 leukemia.
Regarding `COc1c(C(NC(=O)c2ccccc2)c2sccc2C)cc(Cl)c2cccnc12` (centres undefined), the growth was 101% in the experiment on HCT-15 colon; 94.1% in the experiment on HT29 colon; 88.4% in the experiment on SNB-75 CNS; 118% in the experiment with SNB-19 CNS; 88.6% in the experiment on U251 CNS; 83.2% in the experiment on PC-3 prostate. The growth was 98.4% in the experiment with SK-MEL-5 melanoma; 93% in the experiment with UACC-62 melanoma; 98.1% with LOX IMVI melanoma; 114% in the experiment with SK-MEL-28 melanoma; 108% with SK-MEL-2 melanoma; 100% in the experiment on EKVX NSCLC. Besides, the growth in the experiment on SN12C renal is 94.1%; in the experiment with UO-31 renal, 89.9%; with TK-10 renal, 98.4%; in the experiment with ACHN renal it was 104%; in the experiment with CAKI-1 renal it was 95.4%; in the experiment on CCRF-CEM leukemia it was 83.9%. For the same compound, in the experiment on MOLT-4 leukemia, the growth is 85.7%.
Turning to `N#Cc1c(-c2ccc(C(F)(F)F)cc2)cc(NCC2CCS(=O)(=O)CC2)n2c1nc1ccccc12`, the growth with HCT-15 colon was 86.2%; with HT29 colon it was 75.7%; in the experiment on SNB-75 CNS, 52.5%; with SNB-19 CNS it was 83.5%; in the experiment with U251 CNS it was 83.2%; in the experiment on PC-3 prostate, 63.4%. Moreover, the growth in the experiment on SK-MEL-5 melanoma is 77.7%; with UACC-62 melanoma it was 80.8%; in the experiment on LOX IMVI melanoma, 77.5%; in the experiment on SK-MEL-28 melanoma, 95.8%; in the experiment on SK-MEL-2 melanoma, 89.7%; in the experiment on EKVX NSCLC, 77.5%. Besides, the growth was 82.3% in the experiment on SN12C renal; 56.2% in the experiment with UO-31 renal; 93.1% with TK-10 renal; 86.8% in the experiment on ACHN renal; 80.9% with CAKI-1 renal; 55.3% in the experiment with A498 renal. The growth in the experiment with CCRF-CEM leukemia was 86.2%; with MOLT-4 leukemia it was 74.3%.
Take `CC1(O)CCC(Nc2cc(-c3ccc(C(F)(F)F)cc3)c(C#N)c3nc4ccccc4n23)CC1` (centres undefined): the growth with HCT-15 colon is 58.6%; in the experiment with HT29 colon, 60.7%; in the experiment on SNB-75 CNS it was 41.4%; in the experiment with SNB-19 CNS, 70.3%; in the experiment with U251 CNS it was 67.9%; in the experiment with PC-3 prostate it was 35.5%. The growth in the experiment with SK-MEL-5 melanoma was 5.75% (active); in the experiment on UACC-62 melanoma, 77.1%; with LOX IMVI melanoma it was 55%; with SK-MEL-28 melanoma, 89.3%; in the experiment on SK-MEL-2 melanoma it was 73.4%; in the experiment on EKVX NSCLC, 54.1%. Besides, the growth in the experiment on SN12C renal is 63.9%; with UO-31 renal it was 47.1%; in the experiment on TK-10 renal, 71.4%; in the experiment on ACHN renal, 59.8%; in the experiment on CAKI-1 renal it was 54.6%; with A498 renal it was 46.8%. The growth in the experiment on CCRF-CEM leukemia was 64.9%; with MOLT-4 leukemia it was 27.5%.
Regarding `COc1cnc2c(c1)C(=O)c1c-2n(CCCn2ccnc2)c(=O)c2cc(Cl)ccc12`, the growth was 28.9% in the experiment on HCT-15 colon; -31.5% (active) in the experiment with HT29 colon; 19% in the experiment with SNB-75 CNS; 20.2% in the experiment with SNB-19 CNS; -31% (active) with U251 CNS; 24.8% with PC-3 prostate. Besides, the growth in the experiment on SK-MEL-5 melanoma was -49.9% (active); with UACC-62 melanoma, -43.1% (active); with LOX IMVI melanoma it was -52.5% (active); with SK-MEL-28 melanoma, 52.2%; with SK-MEL-2 melanoma, 50%; with EKVX NSCLC, 40.2%. Moreover, the growth is 10% in the experiment on SN12C renal; -0.232% (active) in the experiment on UO-31 renal; 45.9% in the experiment on TK-10 renal; -3.65% (active) with ACHN renal; 11.9% in the experiment on CAKI-1 renal; -41.2% (active) in the experiment on A498 renal. In addition, the growth in the experiment on CCRF-CEM leukemia is -11.9% (active); in the experiment with MOLT-4 leukemia, -23.6% (active).
As to `COc1cnc2c(c1)C(=O)c1c-2n(CCCNC2=NCCS2)c(=O)c2cc(Cl)ccc12`, the growth is -69.2% (active) in the experiment with HCT-15 colon; -82.7% (active) in the experiment on HT29 colon; 57.9% in the experiment on SNB-75 CNS; -29.7% (active) in the experiment with SNB-19 CNS; -89.7% (active) in the experiment on U251 CNS; 20.5% in the experiment with PC-3 prostate. In addition, the growth is 39.4% in the experiment on SK-MEL-5 melanoma; -76.6% (active) in the experiment with UACC-62 melanoma; -90.5% (active) in the experiment with LOX IMVI melanoma; 90.8% in the experiment on SK-MEL-28 melanoma; 90.5% in the experiment on SK-MEL-2 melanoma; -35.8% (active) in the experiment on EKVX NSCLC. The growth in the experiment on SN12C renal is -49.4% (active); in the experiment with UO-31 renal, -80.6% (active); in the experiment with TK-10 renal, -17.7% (active); with ACHN renal it was -91.8% (active); in the experiment with CAKI-1 renal it was -91.8% (active); in the experiment with A498 renal, -13% (active). Further, the figures for the growth with CCRF-CEM leukemia and with MOLT-4 leukemia were -23% (active) and -41.5% (active), respectively.
Turning to `NC(=O)N1N=C(c2ccc(Cl)cc2)CC1c1cn(-c2ccccc2)nc1-c1ccc(Cl)cc1` (centres undefined), the growth in the experiment on HCT-15 colon was 72%; in the experiment with HT29 colon, 51.1%; with SNB-75 CNS it was -10.5% (active); in the experiment on SNB-19 CNS, 44%; with U251 CNS, 46%; in the experiment with PC-3 prostate it was 52.8%. The growth in the experiment on SK-MEL-5 melanoma is 79%; in the experiment on UACC-62 melanoma it was 61.7%; in the experiment with LOX IMVI melanoma, 55.9%; in the experiment with SK-MEL-28 melanoma it was 78.4%; with SK-MEL-2 melanoma, 74.3%; in the experiment with EKVX NSCLC, 58.1%. Further, the growth with SN12C renal is 61.9%; with UO-31 renal it was 21.5%; in the experiment with TK-10 renal, 43.2%; in the experiment on ACHN renal it was 26.1%; with CAKI-1 renal it was 67.7%; in the experiment on A498 renal, 71.1%. The growth in the experiment on CCRF-CEM leukemia is 85.2%; in the experiment with MOLT-4 leukemia, 62.9%.
